This is a sample that favours compounds with a hit; in the whole collection about 1.6% have one here.
KCNQ2 pot = KCNQ2 (rat) channel potentiation | O88943 | CHO-K1 KCNQ2, FluxOR thallium flux fluorescence; hits give high values | B-score at 10 µM | hit rate 0.54% among 310,000;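 active = fluorescence ratio B-score at least 3 SD of library B-scores, with initial fluorescence B-score within 3 of them, cut at about 5.3 in these data; same plate scores as AID 2156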;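 note: B-score of peak minus minimum over baseline fluorescence ratio after K+ and Tl+ stimulus; positive B-score means potentiation of KCNQ2 with more thallium influx and brighter signal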
Target sequence (O88943 whole entry, looked up): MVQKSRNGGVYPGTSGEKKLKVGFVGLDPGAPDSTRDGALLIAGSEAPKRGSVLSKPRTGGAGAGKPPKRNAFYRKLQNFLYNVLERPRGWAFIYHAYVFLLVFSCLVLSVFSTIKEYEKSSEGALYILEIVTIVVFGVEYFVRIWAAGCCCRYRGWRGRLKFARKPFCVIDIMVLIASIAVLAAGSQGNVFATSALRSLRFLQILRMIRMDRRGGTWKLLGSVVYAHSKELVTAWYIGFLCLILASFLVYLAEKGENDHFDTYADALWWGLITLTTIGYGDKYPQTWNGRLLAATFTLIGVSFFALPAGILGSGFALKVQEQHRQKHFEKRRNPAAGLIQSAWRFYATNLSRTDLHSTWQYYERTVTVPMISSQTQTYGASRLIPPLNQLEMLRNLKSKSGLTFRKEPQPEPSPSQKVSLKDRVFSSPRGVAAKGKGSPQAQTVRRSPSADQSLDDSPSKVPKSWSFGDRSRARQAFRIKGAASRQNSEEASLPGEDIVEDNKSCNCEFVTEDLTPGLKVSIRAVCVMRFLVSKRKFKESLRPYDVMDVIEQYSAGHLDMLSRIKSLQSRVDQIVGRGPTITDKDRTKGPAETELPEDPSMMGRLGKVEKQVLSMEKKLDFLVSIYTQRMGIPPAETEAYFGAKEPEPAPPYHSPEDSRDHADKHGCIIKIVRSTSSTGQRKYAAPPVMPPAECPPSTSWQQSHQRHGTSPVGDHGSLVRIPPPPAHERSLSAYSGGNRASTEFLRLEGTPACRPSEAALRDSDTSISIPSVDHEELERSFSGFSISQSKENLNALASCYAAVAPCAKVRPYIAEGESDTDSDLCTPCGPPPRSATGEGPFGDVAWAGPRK
KCNQ2 inh = blocks the rat KCNQ2 potassium channel. O88943. CHO-K1 KCNQ2, FluxOR thallium flux, 20 min; hits give low values. B-score at 10 µM. hit rate 1.1% among 310,000;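 active = fluorescence ratio B-score at most minus 3 library SDs, with starting brightness B-score within 2 library SDs, cut at about -5.5 in these data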
* marks the source's active call; other numbers are inactive results; i = inactive; . = no result given.

SMILES	KCNQ2 pot	KCNQ2 inh
O=C1N=C(N2CCOCC2)S/C1=C\c1cccs1	8.82*	i
COc1ccc(CNC(=O)c2csc(Cc3ccc(Cl)cc3)n2)cc1	.	i
Cc1nc2c(C(=O)NCCc3ccccc3Cl)c[nH]n2c(=O)c1Cl	7.22*	i
c1ccc(Cc2nn3c(C4COc5ccccc5O4)nnc3s2)cc1 (stereo not given)	.	i
NC(=O)c1ccccc1NC(=O)CC12CC3CC(CC(Br)(C3)C1)C2	1.1	i
C=CCc1ccc(OCCn2cccc2C=O)c(OC)c1	7.61*	i
Cc1ccc(-c2csc3nc[nH]c(=S)c23)cc1C	10.3*	i
C=CCn1c(SCC)nc2sc3c(c2c1=O)CCc1ccccc1-3	.	i
COc1ccc(S(=O)(=O)N(CC(=O)NCc2ccncc2)Cc2ccccc2)cc1	.	i
Cc1cccc(NCc2cccc3ccccc23)n1	-5.9	-5.9*
COCc1cc(C)nc(SCC[N+](C)(C)CC(=O)Nc2cccc(C(F)(F)F)c2)c1C#N	0.98	i
CC1CCN(CC(=O)N2c3ccccc3CC2C)CC1 (stereo not given)	0.66	i
CCCC(Oc1ccc(Br)cc1)c1nc2c3cc(OC)c(OC)cc3nc(=S)n2[nH]1 (stereo not given)	.	i
CC(=O)CC1(O)C(=O)N(Cc2ccccc2)c2ccccc21 (stereo not given)	0.22	i
CCOC(=O)CCNC(=O)c1ccc2nc(C3CCCCC3)oc2c1	1.97	i
O=S(=O)(NCCc1ccccc1)c1ccc(Br)cc1	0.41	i
Cc1cc(C)c(S(=O)(=O)Nc2ccc(N(C)C)cc2)c(C)c1-n1cnnn1	.	i
CCn1cnc2sc(C(=O)Nc3ccccc3OC)c(C)c2c1=O	.	i
COc1ccccc1C(=O)NC(=O)COC(=O)CNC(=O)c1ccccc1	0.99	i
C/C(=N\Nc1nc(C)cc(-c2ccccc2)n1)c1ccc(C)o1	-6.07	-6.07*
Cc1ccc(S(=O)(=O)N(C)C)cc1NC(=S)N(C)C1CCN(C)CC1	0.15	i
CCn1c(SCC(=O)NC2CCCCC2)nc2c(c1=O)SCC2	0.83	i
C=CCn1c(SCC(N)=O)nnc1-c1cccc(Br)c1	0.43	i
Cc1ccc(NC(=O)/C=C\C(=O)O)c([N+](=O)[O-])c1	.	i
Cc1ccccc1-n1nc2c(c1NC(=O)c1cc3ccccc3o1)CS(=O)(=O)C2	-7.63	-7.63*
SMILES	KCNQ2 pot	KCNQ2 inh
CC(Oc1ccc(F)cc1)C(=O)Nc1cc(S(=O)(=O)N2CCOCC2)ccc1N1CCCCC1 (stereo not given)	-8.14	-8.14*
O=S(=O)(O)c1ccc(N=Nc2ccccc2)cc1	0.12	i
Cc1cc(=O)oc2cc(OCC(=O)Nc3ccc(N4CCC(C)CC4)cc3)ccc12	0.18	i
CC(C)Oc1cccc(C(=O)C2CCCN(Cc3ccc(Oc4ncccn4)cc3)C2)c1 (stereo not given)	-7.77	-7.77*
CCc1ccc(-c2nc(CN3CCC(C(=O)NCc4ccccc4OC)CC3)c(C)o2)cc1	.	i
CCCN(CCC)C(C(=O)Nc1cccc(OC)c1)c1ccccc1 (stereo not given)	-5.93	-5.93*
CCN(CC)C(=O)c1sc2nc(-c3cccs3)cc(-c3cccs3)c2c1N	.	i
Cc1ccc(N(CC2CO2)S(=O)(=O)c2ccc([N+](=O)[O-])cc2)cc1 (stereo not given)	-6.83	-6.83*
S=c1[nH]c(-c2ccc(Cl)cc2)cs1	19.1*	i
COc1ccc(C2Nc3ccccc3C(=O)N2Cc2ccco2)cc1COc1ccc([N+](=O)[O-])cc1 (stereo not given)	-6.79	-6.79*
CCOC(=O)CC/C(=N\NC(N)=O)c1ccc(OC)c(Cl)c1	.	i
Clc1ccc(-c2nnc(-c3ccccc3)c(-c3ccccc3)n2)cc1	-6.24	-6.24*
C/C(=N\NC(=O)c1nnn(-c2nonc2N)c1-c1ccc(Cl)c(Cl)c1)c1ccncc1	0.77	i
O=[N+]([O-])c1cccc(N/N=C/c2cc([N+](=O)[O-])ccc2O)c1	1.27	i
CN(CCC(=O)Nc1ccc(Cl)cc1)Cc1ccccc1	2.34	i
Cc1cc(C)n2nc(SCC(=O)c3c(N)n(CC(C)C)c(=O)n(C)c3=O)nc2n1	0.02	i
Cc1cc(N2C(=O)C(O)=C(C(=O)c3cccs3)C2c2ccc(F)cc2)no1 (stereo not given)	.	i
O=C(COc1ccccc1)NCCSCc1ccccc1Cl	.	i
Cc1ccccc1Nc1nc(N)nc(COC(=O)C2CCCCC2)n1	7.68*	i

Screening results from PubChem.
